Results on 13 compounds are retold here after PubChem BioAssay.

Assay [1] deals with Human papillomavirus type 1a protein E7 (residues 44-93). In words: HPV1a E7 fragment binders on microarrays, primary screen, biochemical, small-molecule microarray, residues 44-93, 635 nm fluorescence (AID 1108).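 Note: E7 fragment applied at 1 µg/mL in TBST for 1 h at 4 C; score combines spot fluorescence with its signal to noise ratio.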 The following applies: small-molecule microarray binding, fluorescence 635 nm; higher = more signal.
Assay [2] is described as follows: modulators of HCV replicon luciferase signal, primary screen, HCV replication inhibitor project, Huh7 cells, luciferase reporter (AID 1109).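 Note: huh7 hepatoma cells harbouring a luciferase neomycin HCV replicon reporter; luciferase luminescence as measure of HCV replicon replication; test concentration not given here.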 To be noted: 48 h, higher = more signal. Background: A replicon is a self-replicating genome or part of one, used to study replication in cells.
Assay [3] addresses Left-right determination factor 2 (Homo sapiens) (UniProt O00292). In words: LEFTY2 binders on small-molecule microarrays, primary screen, biochemical, small-molecule microarray, 635 nm fluorescence scan (AID 1110). The following applies: LEFTY2 binding, higher = more signal.
Assay [4] has as its target Calmodulin-1 (Homo sapiens) (UniProt P0DP23). The experiment in a line: CALM1 binders on microarrays, EGTA buffer, profiling panel, biochemical, small-molecule microarray, Cy5-labelled CALM1 (AID 1111).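 Note: labelled calmodulin applied in Tris saline Tween buffer holding calcium plus EGTA and DTT.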 To be noted: Cy5-CALM1 binding fluorescence, higher = more signal.
The target is the same in assay [5]. In words: calcium-bound CALM1 binders on microarrays, profiling panel, artefact control for SMM control-protein annotation, biochemical, small-molecule microarray, Cy5-labelled CALM1, plus calcium (AID 1112).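 Note: score merges spot fluorescence with signal to noise from triplicate slides.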 To be noted: Cy5-CALM1 binding fluorescence, higher = more signal.
Assay [6] in a line: small-molecule microarray binders of probe aWnt5a, primary screen, biochemical, biotinylated probe, 635/667 nm fluorescence (AID 1113).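 Note: score merges 667 nm fluorescence intensity with signal-to-noise per printed feature.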 To be noted: higher = more signal.
A short description of assay [7]: small-molecule microarray binders of probe aShh, primary screen, biochemical, biotinylated probe, 635/667 nm fluorescence (AID 1114).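 Note: probe is biotin-labelled aShh protein from a stem cell growth factor screen; measures binding of labelled protein to compounds printed on the slide; score merges feature fluorescence at 667 nm with signal-to-noise.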 To be noted: higher = more signal.
Assay [8] in a line: small-molecule microarray binders of probe aNog, primary screen, biochemical, biotinylated probe, 635/667 nm fluorescence (AID 1115).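 Note: probe is biotinylated aNog protein used at 0.15 µg/mL for 1 h at 4 C; z-score combines 667 nm fluorescence of each spot with its signal to noise.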 The following applies: higher = more signal.
Assay [9] concerns the target Torsin-1A-interacting protein 1 (Homo sapiens) (UniProt Q5JTV8). In words: LAP1 binders from COS7 cell lysate, primary screen, small-molecule microarray, 635/667 nm fluorescence (AID 1116). The following applies: COS7-hLAP1 lysate binding, 635 nm fluorescence, higher = more signal.
For assay [10], the target named is Alpha-bungarotoxin (Bungarus multicinctus) (UniProt P60615). The experiment in a line: alpha-bungarotoxin binders on microarray, profiling panel, artefact control for SMM control protein annotation, biochemical, small-molecule microarray, Alexa647 label, 635/667 nm fluorescence (AID 1117). The following applies: alpha-BTX-A647 binding fluorescence, higher = more signal.
Alpha-bungarotoxin (Bungarus multicinctus), sequence (P60615 whole entry, looked up): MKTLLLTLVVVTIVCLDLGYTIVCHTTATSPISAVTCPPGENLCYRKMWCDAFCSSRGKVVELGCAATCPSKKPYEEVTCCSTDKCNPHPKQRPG

Left-right determination factor 2 (Homo sapiens), sequence (O00292 whole entry, looked up): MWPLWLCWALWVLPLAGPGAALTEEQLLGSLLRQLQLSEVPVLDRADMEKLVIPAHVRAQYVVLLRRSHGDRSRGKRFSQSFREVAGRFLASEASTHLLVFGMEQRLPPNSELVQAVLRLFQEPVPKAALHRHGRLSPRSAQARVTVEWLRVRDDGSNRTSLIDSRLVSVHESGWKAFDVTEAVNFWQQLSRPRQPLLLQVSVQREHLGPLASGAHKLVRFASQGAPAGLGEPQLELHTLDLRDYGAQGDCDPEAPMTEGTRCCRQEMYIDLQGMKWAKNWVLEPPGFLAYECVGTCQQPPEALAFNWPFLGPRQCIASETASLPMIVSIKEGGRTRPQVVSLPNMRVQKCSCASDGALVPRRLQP
Torsin-1A-interacting protein 1 (Homo sapiens), sequence (Q5JTV8 whole entry, looked up): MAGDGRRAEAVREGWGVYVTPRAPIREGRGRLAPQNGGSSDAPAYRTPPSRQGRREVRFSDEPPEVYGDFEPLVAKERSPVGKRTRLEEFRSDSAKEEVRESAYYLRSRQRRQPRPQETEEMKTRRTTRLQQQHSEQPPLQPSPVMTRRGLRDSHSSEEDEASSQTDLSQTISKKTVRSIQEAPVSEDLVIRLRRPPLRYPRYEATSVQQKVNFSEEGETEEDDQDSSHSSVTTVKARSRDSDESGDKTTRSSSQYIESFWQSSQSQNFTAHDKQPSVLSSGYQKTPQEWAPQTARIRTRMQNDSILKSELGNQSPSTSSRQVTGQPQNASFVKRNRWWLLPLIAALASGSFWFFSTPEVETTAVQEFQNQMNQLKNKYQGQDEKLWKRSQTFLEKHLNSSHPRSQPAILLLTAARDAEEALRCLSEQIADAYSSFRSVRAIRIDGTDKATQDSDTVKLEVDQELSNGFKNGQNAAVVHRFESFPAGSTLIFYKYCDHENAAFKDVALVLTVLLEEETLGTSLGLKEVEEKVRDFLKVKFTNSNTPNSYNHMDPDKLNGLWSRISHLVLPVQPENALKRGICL

Regarding `O=C1C2C=CC(C(O)c3ccc(Br)cc3)N(n3cnnc3)C2C(=O)N1Cc1ccccc1` (stereo not given), the composite z-score was 1.34 in assay [1]; 0.329 in assay [3]; -0.0714 in assay [4]; 0.182 in assay [5]; -0.0236 in [6]; -0.0827 in [7]. In addition, the composite z-score was 0.205 in [8], 0.465 in assay [9] and 0.942 in [10]. Besides, in [2], the z-score was -4.38.

In the case of `CN(C)CCCCNC(=O)[C@@H]1C[C@@H]2C(=O)N[C@@H](CCCCN)C(=O)N2[C@@H]1c1cccc(OCCO)c1`, the composite z-score is 0.572 in [1]; -1.55 in assay [3]; -0.328 in assay [4]; -0.547 in assay [5]; -0.12 in assay [6]; 0.0735 in assay [7]. Besides, the composite z-score is 0.42 in assay [8], 0.482 in assay [9] and -0.863 in assay [10]. In addition, the z-score in assay [2] was -0.289.

`O=C1c2ccccc2[C@@]2(Cc3ccccc3N(Cc3ccccc3)C2=O)[C@H](c2ccc(CO)cc2)N1Cc1ccccc1C(F)(F)F`: the composite z-score in [1] was -0.648; in assay [3] it was -1.3; in assay [4], -0.457; in assay [5], -0.176; in assay [6], -0.157; in [7], 0.0684. Further, the composite z-score in assay [8] was 0.549; in [9], 0.0154; in assay [10], -0.32. Besides, in assay [2], the z-score is -0.353.

Turning to `O=C(NCCN1CCOCC1)[C@@H]1c2ccccc2C(=O)N(Cc2cc(F)cc(C(F)(F)F)c2)[C@H]1c1ccc(CO)cc1`, the composite z-score in assay [1] was 1.44; in assay [3], -1.61; in assay [4], -0.346; in assay [5], 0.0296; in assay [6] it was -0.124; in assay [7], -0.214. Moreover, the composite z-score in assay [8] is -0.0949; in assay [9] it was 0.812; in assay [10] it was -0.444. The z-score in [2] was -1.33.

Turning to `COCC1=C([C@H](O)CCc2ccccc2)[C@H](CO)[C@@H]2C(=O)N(Cc3ccccc3)C(=O)[C@@H]2C1`, the composite z-score is -0.0325 in assay [1]; 0.435 in [3]; -0.519 in assay [4]; -0.465 in assay [5]; -0.0194 in assay [6]; -0.214 in assay [7]. Further, the results for the composite z-score in assay [8], in assay [9] and in assay [10] were -0.139, 0.167 and 0.206, respectively. In assay [2], the z-score is -0.711.

`O=C1C2C=CC(C(O)c3ccc(-c4ccccc4)s3)N(Nc3ccccc3F)C2C(=O)N1c1ccccc1` (stereo not given): the composite z-score in assay [1] was 1.37; in [3] it was -0.0452; in assay [4], 1.95; in [5], 1.24; in [6], -0.0758; in assay [7], 0.274. In addition, the composite z-score in assay [8] is -0.54; in [9], 0.599; in assay [10] it was 1.21. Besides, the z-score in assay [2] came out at 1.78.

With `C=C(COC)C(=O)CC[C@H](OC(=O)c1cccnc1)c1ccccc1OCCO`, the composite z-score was 0.862 in [1]; 0.53 in assay [3]; -0.0382 in [4]; -0.689 in assay [5]; -0.0479 in assay [6]; -0.138 in assay [7]. Moreover, the composite z-score in assay [8] was 0.437; in assay [9], 1.08; in [10], 0.443. Further, in assay [2], the z-score was -3.13.

For the compound `O=C1OCC=C[C@H]2OC34C=CCN(Cc5ccccc5)C(=O)[C@H]3N(CCCO)C(=O)[C@@H]4[C@@H]12` (stereo not given in full), the composite z-score in assay [1] was 1.22; in assay [3] it was -0.406; in assay [4] it was 1.19; in assay [5] it was 0.918; in assay [6] it was 0.0474; in [7], 0.63. Besides, the values for the composite z-score in [8], in assay [9] and in assay [10] were 0.134, 0.627 and -0.162, respectively. Besides, the z-score in assay [2] was -0.789.

Consider `COC(=O)[C@@]1(Cc2ccccc2)[C@H]2c3cc(C(=O)N(C)C)n(Cc4ccccc4)c3C[C@H]2CN1C(=O)c1ccccc1`, for which the composite z-score in assay [1] was 0.104; in [3] it was -0.586; in assay [4], 0.733; in assay [5], 0.0453; in [6] it was 0.3; in assay [7], 1.63. In addition, the composite z-score in assay [8] was found to be 0.837; in assay [9], 0.706; in assay [10], 0.273. In assay [2], the z-score was -1.13.

Take `[N-]=[N+]=NCc1ccccc1[C@H]1OC(c2ccc(OCCCO)cc2)=N[C@@]1(Cc1ccccc1)C(=O)O`: the composite z-score was 1.38 in assay [1]; 0.115 in [3]; 1.46 in assay [4]; 0.484 in assay [5]; 0.0079 in assay [6]; 0.199 in assay [7]. Further, the composite z-score was -0.204 in assay [8], 0.875 in [9] and 0.96 in assay [10]. Besides, the z-score in assay [2] is -2.64.

Take `CC(c1ccccc1)C(O)C1C=CC2C(=O)N(c3ccccc3)C(=O)C2N1Nc1ccccc1F` (stereo not given): the composite z-score was 1.4 in assay [1]; 0.0648 in assay [3]; -0.32 in assay [4]; -0.539 in assay [5]; 0.0485 in [6]; -0.203 in assay [7]. The composite z-score in [8] is -0.453; in assay [9], 1.03; in assay [10] it was 0.667. For the same compound, the z-score in assay [2] was -1.55.

As for `O=S(=O)(NCCCO)c1ccc(Br)cc1`, the composite z-score in [1] is 0.54; in assay [3] it was 0.548; in assay [4] it was 0.873; in assay [5], 0.698; in assay [6], 0.0251; in [7] it was -0.138. Moreover, the composite z-score in assay [8] is -0.122; in [9], 0.365; in assay [10], 0.284. Moreover, the z-score in [2] is -0.164.

`C=CCC(OC(C)=O)[C@@H]1[C@@H](N(Cc2ccc(-c3ccccc3)cc2)C(=O)c2ccc(C)cc2)c2cc(OCCCO)ccc2N1C(=O)Cc1ccc(OC)cc1` (stereo not given in full): the composite z-score was 0.422 in assay [1]; 0.0181 in [3]; -0.0181 in assay [4]; -0.164 in assay [5]; 0.0115 in assay [6]; -0.273 in assay [7]. Also, the composite z-score in assay [8] is -0.0579; in assay [9], 0.0982; in [10], 1.73. The z-score in assay [2] was -0.75.
